Assay [1] is described as follows: S16 Schwann cell viability assay (CellTiter-Glo assay) (AID 624031).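 Also: cellular ATP luminescence as a viability measure; nearly all actives have a fitted effect of over 70% in size.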 In outline:
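Native S16 rat Schwann cells, 500-750 cells/well in DMEM with 10% FBS, dosed with compound after overnight culture and incubated 24h at 37 degree Celsius/5% CO2. Viability by CellTiter-Glo luminescence; % activity normalized to no-cell wells and DMSO-treated cells.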

In the next assay the test system is ATS189. The experiment in a line: qHTS profiling for inhibitors of Plasmodium falciparum proliferation (AID 504749). Also: nearly all actives have a fitted effect of over 60% in size. Also: potency is read from the fitted curve at half-maximal effect. The settings on record: P. falciparum in erythrocytes, SYBR Green DNA, 72 h; series mostly up to 12.8 µM. The method in brief: (§1)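 Readout was DNA-dye fluorescence from lysed cultures, ex 485/em 535 nm. Parasitized red cells had grown 72 h with compound; data scaled between 0.29 uM artemisinin and DMSO wells and corrected using vehicle-only plates.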
For orientation: qHTS replaces the single test concentration by a dilution series.

A further assay concerns CP185. Described as above. The settings on record: P. falciparum in erythrocytes, SYBR Green DNA, 72 h; series mostly up to 12.8 µM. The method in brief: as §1
The next assay has as its system CP191. Described as above. To be noted: P. falciparum in erythrocytes, SYBR Green DNA, 72 h; series mostly up to 12.8 µM. The method in brief:
as §1

The subject of the next assay is CP201. The description is as above. To be noted: P. falciparum in erythrocytes, SYBR Green DNA, 72 h; series mostly up to 12.8 µM. The method in brief:
as §1

Another assay deals with CP247. The description is as above. The settings on record: P. falciparum in erythrocytes, SYBR Green DNA, 72 h; series mostly up to 12.8 µM. In outline: as §1
The test system of the next assay is CP250. Described as above. The settings on record: P. falciparum in erythrocytes, SYBR Green DNA, 72 h; series mostly up to 12.8 µM. In outline: as §1
The next assay concerns CP256. The assay is described as above. To be noted: P. falciparum in erythrocytes, SYBR Green DNA, 72 h; series mostly up to 12.8 µM. The method in brief:
as §1

A further assay concerns CP262. Described as above. To be noted: P. falciparum in erythrocytes, SYBR Green DNA, 72 h; series mostly up to 12.8 µM. In outline: as §1
A further assay concerns CP325. Described as above. The settings on record: P. falciparum in erythrocytes, SYBR Green DNA, 72 h; series mostly up to 12.8 µM. In outline: as §1
In another assay the test system is CP329. The description is as above. To be noted: P. falciparum in erythrocytes, SYBR Green DNA, 72 h; series mostly up to 12.8 µM. The method in brief: as §1
A further assay deals with Dd2. The description is as above. The settings on record: P. falciparum in erythrocytes, SYBR Green DNA, 72 h; series mostly up to 12.8 µM. In outline: as §1
For another assay, the system named is JCK. Described as above. To be noted: P. falciparum in erythrocytes, SYBR Green DNA, 72 h; series mostly up to 12.8 µM. In outline:
as §1

The test system of a further assay is N140. The description is as above. The settings on record: P. falciparum in erythrocytes, SYBR Green DNA, 72 h; series mostly up to 12.8 µM. The method in brief: as §1
For a further assay, the system named is PC15. The assay is described as above. To be noted: P. falciparum in erythrocytes, SYBR Green DNA, 72 h; series mostly up to 12.8 µM. The method in brief:
as §1

For another assay, the system named is PC49. Described as above. To be noted: P. falciparum in erythrocytes, SYBR Green DNA, 72 h; series mostly up to 12.8 µM. The method in brief:
as §1

In the next assay the test system is SC27B. The assay is described as above. To be noted: P. falciparum in erythrocytes, SYBR Green DNA, 72 h; series mostly up to 12.8 µM. The method in brief: as §1
In another assay the test system is TAB113. The assay is described as above. The settings on record: P. falciparum in erythrocytes, SYBR Green DNA, 72 h; series mostly up to 12.8 µM. The method in brief: as §1
Assay [2] has as its target Guanine nucleotide-binding protein G(i) subunit alpha-1 (Homo sapiens) (UniProt P63096). The experiment in a line: qHTS Assay for Inhibitors of RGS12 GoLoco Motif Activity (Green Fluorophore) (AID 879).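 Also: negative values mean loss of peptide binding seen as reduced polarization.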 In outline:
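Fluorescence polarization assay: 50 nM Gαi1 with 10 nM FITC-labeled RGS12 GoLoco peptide in 10 mM Tris pH 7.5, 150 mM NaCl, 0.1 mM GDP, 0.05% NP40, 10 min at room temperature with compound.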

The target in assay [3] is Pyruvate kinase PKM (Homo sapiens) (UniProt P14618). The experiment in a line: qHTS Assay for Activators of Human Muscle Pyruvate Kinase (AID 954; active = well fitted curve in the direction sought with a large enough effect, not every such curve was filed as active). The method in brief:
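Purified human PKM2 (0.1 nM) with 0.5 mM PEP (Km) and 0.1 mM ADP in 50 mM imidazole pH 7.2, KCl, MgCl2, 1 h at room temperature; ATP formed read by coupled luciferase luminescence. Normalized to no-enzyme/110 uM thiadiazolimine inhibition; 0.3 nM enzyme column for activation.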

Inconclusive results are not listed. Activity calls are given as the source filed them. Unless noted, calls follow the shape of the dose curve; as a rule, active = well fitted curve in the direction sought with a large enough effect; inconclusive = small, poorly fitted or top-dose-only effect, or another doubt; inactive = no such curve, though single readings can be large; an effect the other way counts as inactive or inconclusive.

Sequence of Pyruvate kinase PKM (Homo sapiens) (P14618 whole entry, looked up): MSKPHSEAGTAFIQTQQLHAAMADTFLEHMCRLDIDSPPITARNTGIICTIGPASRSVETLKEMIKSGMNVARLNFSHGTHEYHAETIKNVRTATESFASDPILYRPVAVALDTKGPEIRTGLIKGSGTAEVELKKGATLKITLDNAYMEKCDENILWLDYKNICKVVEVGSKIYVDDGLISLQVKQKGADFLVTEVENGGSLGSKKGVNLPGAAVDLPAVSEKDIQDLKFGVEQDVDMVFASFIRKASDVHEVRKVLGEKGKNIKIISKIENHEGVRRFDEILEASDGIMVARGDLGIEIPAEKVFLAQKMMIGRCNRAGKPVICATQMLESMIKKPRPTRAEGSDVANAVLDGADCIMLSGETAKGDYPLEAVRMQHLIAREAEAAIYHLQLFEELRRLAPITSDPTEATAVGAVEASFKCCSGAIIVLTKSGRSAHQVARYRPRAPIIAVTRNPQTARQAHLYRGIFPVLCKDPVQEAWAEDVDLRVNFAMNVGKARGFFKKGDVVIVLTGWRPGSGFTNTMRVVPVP
Sequence of Guanine nucleotide-binding protein G(i) subunit alpha-1 (Homo sapiens) (P63096 whole entry, looked up): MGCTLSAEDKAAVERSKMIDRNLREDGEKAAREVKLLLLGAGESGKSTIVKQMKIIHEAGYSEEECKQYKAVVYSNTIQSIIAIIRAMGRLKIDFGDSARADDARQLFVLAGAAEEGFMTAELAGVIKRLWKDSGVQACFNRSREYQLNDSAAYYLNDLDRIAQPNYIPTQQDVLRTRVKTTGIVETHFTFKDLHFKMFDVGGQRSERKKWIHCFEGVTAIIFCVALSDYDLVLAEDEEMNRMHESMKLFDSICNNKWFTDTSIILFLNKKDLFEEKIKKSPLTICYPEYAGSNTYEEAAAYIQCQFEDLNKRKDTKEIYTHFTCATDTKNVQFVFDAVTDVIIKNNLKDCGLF

On to `CC(=O)N(CC(O)CN(C(C)=O)c1c(I)c(C(=O)NC[C@@H](O)CO)c(I)c(C(=O)NC[C@@H](O)CO)c1I)c1c(I)c(C(=O)NC[C@@H](O)CO)c(I)c(C(=O)NC[C@@H](O)CO)c1I`, for which the Potency result (in [1]; in the assay with ATS189; in the assay with CP185; in the assay on CP191; with CP201; in the assay on CP247) was “inactive” throughout. The Potency entry in the assay with CP250, with CP256, in the assay with CP262, with CP325, in the assay on CP329 and in the assay on Dd2 was “inactive” throughout. Moreover, the Potency entry with JCK, in the assay with N140, in the assay with PC15, in the assay on PC49, in the assay on SC27B and in the assay with TAB113 was “inactive” each time.

Turning to `CN(C)CC[C@@H](c1ccccc1)c1ccccn1`, the Potency entry in assay [2] was “inactive”. In [3], the molecule was classed as inactive.

On to `NS(=O)(=O)c1cc([C@@]2(O)NC(=O)c3ccccc32)ccc1Cl`, for which the Potency result (in assay [1]; in the assay on ATS189; in the assay with CP185; in the assay with CP191; with CP201; in the assay with CP247) was “inactive” each time. The Potency result in the assay with CP250, in the assay on CP256, in the assay on CP262, in the assay with CP325, with CP329 and with Dd2 was “inactive” throughout. Also, the Potency result with JCK, in the assay with N140, with PC15, in the assay on PC49, with SC27B and with TAB113 was “inactive” throughout.

Regarding `CC(=O)Nc1c(I)c(C(=O)N[C@H]2[C@@H](O)[C@H](O)[C@H](CO)O[C@@H]2O)c(I)c(N(C)C(C)=O)c1I`, the Potency result (in [1]; with ATS189; in the assay with CP185; in the assay with CP191; in the assay with CP201; with CP247) was “inactive” each time. Besides, the Potency result in the assay with CP250, in the assay on CP256, in the assay with CP262, with CP325, with CP329 and in the assay on Dd2 was “inactive” throughout. Further, the Potency result in the assay on JCK, with N140, in the assay with PC15, with PC49, in the assay with SC27B and with TAB113 was “inactive” throughout.

As to `CCN1C(=O)N[C@@H](c2ccccc2)C1=O`, the Potency entry (in assay [1]; with ATS189; in the assay on CP185; with CP191; in the assay with CP201; in the assay on CP247) was “inactive” in each case. Also, the Potency result in the assay on CP250, with CP256, in the assay on CP262, with CP325, in the assay with CP329 and with Dd2 was “inactive” in each case. The Potency result in the assay on JCK, with N140, with PC15, in the assay on PC49, in the assay on SC27B and in the assay with TAB113 was “inactive” in each case.

As for `COCCc1ccc(OC[C@H](O)CNC(C)C)cc1`, the Potency result (in assay [2]; in assay [1]; in the assay on ATS189; in the assay on CP185; in the assay on CP191; in the assay with CP201) was “inactive” each time. Besides, the Potency result with CP247, in the assay on CP250, in the assay on CP256, in the assay on CP262, with CP325 and with CP329 was “inactive” throughout. The Potency result in the assay on Dd2, with JCK, in the assay with N140, in the assay on PC15, in the assay on PC49 and with SC27B was “inactive” each time. In addition, the Potency result in the assay with TAB113 was “inactive”. Moreover, the result in assay [3] was inactive.

As for `COc1ccccc1OC[C@H](O)COC(N)=O`, the Potency entry (in assay [1]; in the assay with ATS189; in the assay with CP185; with CP191; in the assay with CP201; in the assay on CP247) was “inactive” each time. Moreover, the Potency entry with CP250, with CP256, in the assay on CP262, with CP325, in the assay with CP329 and in the assay on Dd2 was “inactive” each time. In addition, the Potency result with JCK, in the assay on N140, with PC15, with PC49, with SC27B and in the assay on TAB113 was “inactive” in each case.

For `CCC[C@H]1C(=O)N2C(N(C)C)=Nc3ccc(C)cc3N2C1=O`, the Potency result (in [1]; in the assay with ATS189; in the assay with CP185; in the assay with CP191; with CP201; in the assay on CP247) was “inactive” each time. The Potency result in the assay on CP250, with CP256, with CP262, in the assay with CP325, with CP329 and with Dd2 was “inactive” in each case. The Potency result with JCK, in the assay on N140, in the assay with PC15, with PC49, with SC27B and with TAB113 was “inactive” in each case.

In the case of `O=C(O)/C=C\c1ccc(Cn2ccnc2)cc1`, the Potency result (in [1]; in the assay on ATS189; in the assay with CP185; in the assay with CP191; in the assay on CP201; in the assay with CP247) was “inactive” in each case. For the same molecule, the Potency entry in the assay on CP250, with CP256, in the assay with CP262, in the assay on CP325, in the assay with CP329 and with Dd2 was “inactive” each time. Also, the Potency result in the assay with JCK, in the assay on N140, with PC15, with PC49, in the assay with SC27B and in the assay with TAB113 was “inactive” throughout.

Turning to `CC1(C)S[C@@H]2[C@H](NC(=O)[C@H](C(=O)O)c3ccsc3)C(=O)N2[C@H]1C(=O)O`, the Potency result (in assay [1]; in the assay with ATS189; with CP185; in the assay with CP191; in the assay with CP201; with CP247) was “inactive” in each case. Also, the Potency result with CP250, in the assay with CP256, in the assay on CP262, in the assay on CP325, in the assay with CP329 and in the assay with Dd2 was “inactive” each time. Besides, the Potency entry with JCK, in the assay with N140, in the assay with PC15, in the assay with PC49, in the assay on SC27B and in the assay on TAB113 was “inactive” each time.

As for `COc1ccc(C[C@@H]2c3cc(OC)c(OC)cc3CC[N@+]2(C)CCC(=O)OCCCCCOC(=O)CC[N@@+]2(C)CCc3cc(OC)c(OC)cc3[C@H]2Cc2ccc(OC)c(OC)c2)cc1OC`, the Potency entry (in [1]; in the assay with ATS189; in the assay with CP185; with CP191; in the assay with CP201; in the assay on CP247) was “inactive” each time. Moreover, the Potency result in the assay with CP250, in the assay on CP256, in the assay on CP262, with CP325, with CP329 and in the assay on Dd2 was “inactive” each time. Also, the Potency entry in the assay on JCK, in the assay with N140, in the assay on PC15, in the assay with PC49, in the assay with SC27B and in the assay with TAB113 was “inactive” in each case.

Regarding `CN(C)CCO[C@](C)(c1ccccc1)c1ccccn1`, in [2], the Potency result is “inactive”. Also, the molecule was called inactive in assay [3].

As for `CCCN[C@@H](C)C(=O)Nc1c(C)csc1C(=O)OC`, the Potency entry (in assay [1]; in the assay with ATS189; in the assay on CP185; with CP191; in the assay with CP201; in the assay on CP247) was “inactive” each time. Also, the Potency result in the assay with CP250, with CP256, in the assay on CP262, with CP325, with CP329 and in the assay with Dd2 was “inactive” throughout. Besides, the Potency entry in the assay with JCK, with N140, in the assay with PC15, with PC49, with SC27B and in the assay with TAB113 was “inactive” throughout.

For the molecule `CCN(CC)CCC[C@H](C)Nc1ccnc2cc(Cl)ccc12`, the Potency entry in [2] and in [1] was “inactive” in each case. Besides, in [3], the outcome was inactive. Further, the Potency was 4.47 µM (active) in the assay with CP185; 8.91 µM (active) in the assay with CP191; 12 µM (active) in the assay on CP201; 3.98 µM (active) in the assay on CP250; 8.91 µM (active) in the assay with CP256; 2.39 µM (active) with CP262. Besides, the Potency with CP325 is 7.57 µM (active); in the assay on CP329 it was 15.1 µM (active); with Dd2, 10 µM (active); in the assay with JCK it was 10 µM (active); with N140, 11.2 µM (active); with PC15, 2.51 µM (active).
